Experimental data from PubChem BioAssay.
For some assays here: Potency and affinity values are given separately. Activity calls are given as the source filed them. Unless noted, the rule behind the calls is not given here.

Legend:
[1] = antimalarial activity against Dd2 strain (AID 2302;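 active = growth inhibition above 50% at the single 2 µM test dose, taken to imply half-maximal potency below 2 µM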;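 note: 0% = DMSO untreated growth and 100% = chloroquine plus artemisinin killed control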); conditions: P. falciparum Dd2 in RBCs, LDH growth readout, 72 h; at 2 µM; stronger effect = higher value
[2] = HepG2 cytotoxicity, primary screen, cytotoxicity control for P. falciparum antimalarial project, cell-based, ATP luminescence (AID 2303;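 active = inhibition above 50%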;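 note: 0% = DMSO wells and 100% = digitonin-killed cells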); conditions: HepG2 viability, 24-48 h, at 10 µM, stronger effect = higher value
[3] = target: L-lactate dehydrogenase (Plasmodium falciparum (isolate CDC / Honduras)) (UniProt Q27743); assay: PfLDH activity inhibition – cell lysate, 3D7 strain, counter-screen for P. falciparum growth inhibition project (AID 2304);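 note: 0% = vehicle and 100% = reference inhibitor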; conditions: P. falciparum 3D7 crude extract, LDH APAD/NBT absorbance; at 2 µM; stronger effect = higher value
L-lactate dehydrogenase (Plasmodium falciparum (isolate CDC / Honduras)), sequence (Q27743 whole entry, looked up): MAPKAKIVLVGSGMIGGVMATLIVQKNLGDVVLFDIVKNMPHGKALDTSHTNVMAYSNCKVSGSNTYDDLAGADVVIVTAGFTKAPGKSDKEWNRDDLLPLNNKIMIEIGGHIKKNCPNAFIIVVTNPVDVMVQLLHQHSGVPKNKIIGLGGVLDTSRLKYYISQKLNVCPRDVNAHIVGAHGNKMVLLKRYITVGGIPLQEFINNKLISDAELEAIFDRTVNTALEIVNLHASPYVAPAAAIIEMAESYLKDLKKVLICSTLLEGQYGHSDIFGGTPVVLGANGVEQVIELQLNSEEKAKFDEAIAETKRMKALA

[4] = inhibition of 3D7 malaria parasite growth – strain 3D7 (AID 2306);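 note: 0% = DMSO wells and 100% = chloroquine plus artemisinin control wells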; conditions: P. falciparum 3D7 erythrocytic growth, LDH absorbance, 72 h; at 2 µM; stronger effect = higher value
[5] = target: Calcium-dependent protein kinase 1 (Plasmodium falciparum (isolate 3D7)) (UniProt P62344); assay: PfCDPK1 kinase inhibitors, biochemical, TCAMS library (AID 1159585; cut-off not given, nearly all actives have IC50 up to about 0.98 µM;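 note: inhibitors leave more ATP so luminescence rises with inhibition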); conditions: recombinant PfCDPK1, Kinase-Glo ATP depletion luminescence
Calcium-dependent protein kinase 1 (Plasmodium falciparum (isolate 3D7)), sequence (P62344 whole entry, looked up): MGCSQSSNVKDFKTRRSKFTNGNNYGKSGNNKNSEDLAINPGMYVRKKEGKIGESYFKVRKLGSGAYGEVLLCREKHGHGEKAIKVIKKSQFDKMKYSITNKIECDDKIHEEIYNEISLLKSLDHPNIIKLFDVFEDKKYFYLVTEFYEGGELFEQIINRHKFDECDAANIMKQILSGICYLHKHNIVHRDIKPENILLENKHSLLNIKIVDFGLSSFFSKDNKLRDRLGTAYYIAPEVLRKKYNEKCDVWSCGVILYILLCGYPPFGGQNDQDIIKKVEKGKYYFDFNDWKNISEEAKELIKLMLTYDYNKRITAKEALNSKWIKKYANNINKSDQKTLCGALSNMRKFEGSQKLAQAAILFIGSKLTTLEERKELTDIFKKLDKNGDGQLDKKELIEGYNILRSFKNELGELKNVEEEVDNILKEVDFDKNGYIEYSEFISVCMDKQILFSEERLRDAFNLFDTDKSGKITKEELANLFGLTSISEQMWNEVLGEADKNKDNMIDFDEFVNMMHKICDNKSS

[6] = target: Plasmodium falciparum protein kinase 6 (PK6, PF3D7_1337100) (UniProt Q8IDW1); assay: PfPK6 kinase inhibitors, biochemical, TCAMS library (AID 1159586); conditions: recombinant PfPK6, Kinase-Glo ATP depletion luminescence
Plasmodium falciparum protein kinase 6 (PK6, PF3D7_1337100), sequence (Q8IDW1 1-305): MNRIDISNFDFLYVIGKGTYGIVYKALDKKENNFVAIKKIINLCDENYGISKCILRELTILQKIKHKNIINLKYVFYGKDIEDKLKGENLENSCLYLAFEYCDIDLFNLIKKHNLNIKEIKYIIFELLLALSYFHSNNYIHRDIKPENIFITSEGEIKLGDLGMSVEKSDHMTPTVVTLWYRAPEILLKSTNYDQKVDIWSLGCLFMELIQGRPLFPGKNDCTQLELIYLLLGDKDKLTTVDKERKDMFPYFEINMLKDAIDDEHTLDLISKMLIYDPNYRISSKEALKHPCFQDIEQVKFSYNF

[7] = target: Protein kinase 7 (PK7), Plasmodium falciparum 3D7 (PF3D7_0213400) (UniProt Q7YTF7); assay: inhibition of Plasmodium PK7 catalytic activity – biochemical, TCAMS antimalarial set, Kinase-Glo luminescence (AID 1159587); conditions: recombinant PfPK7, Kinase-Glo ATP depletion luminescence
Protein kinase 7 (PK7), Plasmodium falciparum 3D7 (PF3D7_0213400), sequence (Q7YTF7 1-343): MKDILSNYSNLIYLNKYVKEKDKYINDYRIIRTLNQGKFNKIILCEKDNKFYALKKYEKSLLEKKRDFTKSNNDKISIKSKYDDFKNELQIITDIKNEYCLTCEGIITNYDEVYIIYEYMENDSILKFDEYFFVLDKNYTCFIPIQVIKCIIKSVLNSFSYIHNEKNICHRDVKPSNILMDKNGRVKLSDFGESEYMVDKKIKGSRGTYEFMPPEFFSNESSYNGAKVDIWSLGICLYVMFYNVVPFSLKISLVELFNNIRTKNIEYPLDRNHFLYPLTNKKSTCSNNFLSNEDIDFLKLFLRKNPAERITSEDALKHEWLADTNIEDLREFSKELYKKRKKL

[8] = target: Calcium-dependent protein kinase 4 (Plasmodium falciparum (isolate 3D7)) (UniProt Q8IBS5); assay: PfCDPK4 kinase inhibitors, biochemical, TCAMS library (AID 1159588; cut-off not given, nearly all actives have IC50 up to about 0.91 µM); conditions: recombinant PfCDPK4, Kinase-Glo ATP depletion luminescence
Calcium-dependent protein kinase 4 (Plasmodium falciparum (isolate 3D7)), sequence (Q8IBS5 whole entry, looked up): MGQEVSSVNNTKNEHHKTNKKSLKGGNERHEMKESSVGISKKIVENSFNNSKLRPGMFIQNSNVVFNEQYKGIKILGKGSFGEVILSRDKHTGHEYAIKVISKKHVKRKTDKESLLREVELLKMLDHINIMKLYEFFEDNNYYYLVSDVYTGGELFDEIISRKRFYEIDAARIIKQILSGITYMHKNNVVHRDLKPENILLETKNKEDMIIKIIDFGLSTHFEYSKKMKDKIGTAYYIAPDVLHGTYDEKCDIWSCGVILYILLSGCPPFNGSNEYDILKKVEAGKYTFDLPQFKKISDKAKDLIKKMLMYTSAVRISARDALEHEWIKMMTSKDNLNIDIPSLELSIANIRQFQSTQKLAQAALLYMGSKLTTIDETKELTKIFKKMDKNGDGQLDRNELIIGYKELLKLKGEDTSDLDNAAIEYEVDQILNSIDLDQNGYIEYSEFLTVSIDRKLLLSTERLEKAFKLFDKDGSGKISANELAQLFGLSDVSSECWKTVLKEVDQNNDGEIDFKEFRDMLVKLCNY

O=C(/C=C/c1ccc(Cl)c(Cl)c1)NC1CCC(CN2CCC(c3nc4ccc(O)cc4[nH]3)CC2)CC1 (stereo not given)
active: growth inhibition [1] 84% | growth inhibition [4] 101%
inactive: inhibition [2] 41% | inhibition [3] -6% | outcome [5] | outcome [6] | outcome [7] | outcome [8]

O=C(Nc1cc(C(F)(F)F)ccc1Cl)c1ccc(Cn2cc(Br)cn2)cc1
active: growth inhibition [1] 67% | growth inhibition [4] 91%
inactive: inhibition [2] 24% | inhibition [3] -5% | outcome [5] | outcome [6] | outcome [7] | outcome [8]

O=C(/C=C/c1ccc(Cl)cc1)NCCCCCN1CCC(c2c[nH]c3ccccc23)CC1
inactive: growth inhibition [1] 15% | inhibition [2] 42% | inhibition [3] 7% | outcome [5] | outcome [6] | outcome [7] | outcome [8]
active: growth inhibition [4] 99%

C=CCOC(=O)N1CCC(CNCc2ccc(-c3cccc(-c4nc5c(C)cccc5[nH]4)c3)cc2)C1 (stereo not given)
inactive: inhibition [2] 25% | inhibition [3] -5% | outcome [5] | outcome [6] | outcome [7] | outcome [8]
active: growth inhibition [1] 99% | growth inhibition [4] 102%

O=C(c1cccc(-c2ccc(-c3nc4ccc(C(F)(F)F)cc4[nH]3)cc2)c1)N1CCCCC1CN1CCC(O)C1 (stereo not given)
inactive: inhibition [2] 19% | inhibition [3] 4% | outcome [5] | outcome [6] | outcome [7] | outcome [8]
active: growth inhibition [1] 101% | growth inhibition [4] 92%

CNC(=O)c1cnc(Nc2ccc(OCC(O)CN(C)C)cc2)nc1Nc1cccc(Br)c1 (stereo not given)
inactive: inhibition [3] -5% | outcome [5] | outcome [6] | outcome [7] | outcome [8]
active: growth inhibition [1] 100% | inhibition [2] 68% | growth inhibition [4] 102%

Cc1noc(C)c1-c1cccc(CNCc2cccc(-c3ccc(-c4nc5ccccc5[nH]4)cc3)c2)c1
inactive: inhibition [2] 27% | inhibition [3] -2% | outcome [5] | outcome [6] | outcome [7] | outcome [8]
active: growth inhibition [1] 76% | growth inhibition [4] 100%

O=c1cc(NCCCNCc2cccc(I)c2)[nH]c2ccccc12
inactive: growth inhibition [1] 9% | inhibition [2] 10% | inhibition [3] -1% | outcome [5] | outcome [6] | outcome [7] | outcome [8]
active: growth inhibition [4] 90%

COc1ccc(CCNCCCCNCCc2ccc(OC)c3ccccc23)c2ccccc12
inactive: growth inhibition [1] 33% | inhibition [3] -1% | outcome [5] | outcome [6] | outcome [7] | outcome [8]
active: inhibition [2] 100% | growth inhibition [4] 100%

COc1ccc(Nc2nccc(N3CCC(NS(=O)(=O)c4ccc(NC(C)=O)cc4)C3)n2)cc1 (stereo not given)
inactive: growth inhibition [1] 16% | inhibition [2] 3% | inhibition [3] -2% | outcome [5] | outcome [6] | outcome [7] | outcome [8]
active: growth inhibition [4] 100%

Oc1ccccc1CCNCC1CCc2ccccc2C1 (stereo not given)
active: growth inhibition [1] 98% | growth inhibition [4] 98%
inactive: inhibition [2] 37% | inhibition [3] 0% | outcome [5] | outcome [6] | outcome [7] | outcome [8]

COc1ccc(C(C)Nc2nc(N)c3cc(OC)c(OC)cc3n2)cc1 (stereo not given)
active: growth inhibition [4] 101%
inactive: growth inhibition [1] 28% | inhibition [2] 23% | inhibition [3] -2% | outcome [5] | outcome [6] | outcome [7] | outcome [8]

CC(C)[C@H](NC(=O)c1c(F)cccc1F)C(=O)Nc1ccc(Cc2nc3ccccc3s2)cc1
inactive: inhibition [2] 3% | inhibition [3] 0% | outcome [5] | outcome [6] | outcome [7] | outcome [8]
active: growth inhibition [1] 72% | growth inhibition [4] 82%

O=C(NCCCN1CCC(N2CCCCC2)CC1)c1ccc2nc(N3CCCCC3)sc2c1
inactive: growth inhibition [1] 20% | inhibition [2] 11% | inhibition [3] -1% | outcome [5] | outcome [6] | outcome [7] | outcome [8]
active: growth inhibition [4] 89%

O=C(NCCN1CCOCC1)c1ccc(-c2ccc(CNCCCc3ccccc3)cc2)nc1
inactive: growth inhibition [1] 10% | inhibition [2] -11% | inhibition [3] -1% | outcome [5] | outcome [6] | outcome [7] | outcome [8]
active: growth inhibition [4] 97%

CC(C)C[C@H](NC(=O)c1cc2ccccc2s1)C(=O)N[C@H]1CCN(Cc2ccc(OCCCN(C)C)c(Cl)c2)C1
active: growth inhibition [1] 89% | inhibition [2] 83% | growth inhibition [4] 100%
inactive: inhibition [3] 1% | outcome [5] | outcome [6] | outcome [7] | outcome [8]

COc1ccc2ncc(F)c(CCN3C[C@H](CNCc4cc(C#N)c5c(c4)OCCO5)[C@H](O)C3)c2n1
inactive: inhibition [2] 7% | inhibition [3] -5% | outcome [5] | outcome [6] | outcome [7] | outcome [8]
active: growth inhibition [1] 64% | growth inhibition [4] 100%

ON=C(c1nc2ccccc2[nH]1)c1nc2ccccc2[nH]1
inactive: inhibition [2] 36% | inhibition [3] 6% | outcome [5] | outcome [6] | outcome [7] | outcome [8]
active: growth inhibition [1] 68% | growth inhibition [4] 93%

CCOC(=O)/C(=N\OC(C(=O)OC(C)(C)C)c1ccccc1)c1csc(NC(c2ccccc2)(c2ccccc2)c2ccccc2)n1 (stereo not given)
inactive: inhibition [2] 14% | inhibition [3] 5% | outcome [5] | outcome [6] | outcome [7] | outcome [8]
active: growth inhibition [1] 68% | growth inhibition [4] 89%

CC(=O)Nc1cccc(CNCc2ccc(-c3cnc(N4CCCC(c5ccccc5)C4)nc3)cc2)c1 (stereo not given)
active: growth inhibition [4] 84%
inactive: growth inhibition [1] 22% | inhibition [2] 16% | inhibition [3] 3% | outcome [5] | outcome [6] | outcome [7] | outcome [8]

O=C(c1cc(-c2ccco2)[nH]n1)N1CCN(S(=O)(=O)c2ccc(Cl)cc2)CC1
active: growth inhibition [1] 95% | growth inhibition [4] 96%
inactive: inhibition [2] -5% | inhibition [3] 2% | outcome [5] | outcome [6] | outcome [7] | outcome [8]

CCCCCCCCNCc1c(O)ccc2ccccc12
active: growth inhibition [1] 94% | growth inhibition [4] 99%
inactive: inhibition [2] -11% | inhibition [3] 0% | outcome [5] | outcome [6] | outcome [7] | outcome [8]

CCCc1cc(=O)[nH]c(-n2nc(C)cc2NC(=O)c2cc3ccccc3o2)n1
active: growth inhibition [1] 63% | growth inhibition [4] 90%
inactive: inhibition [2] 39% | inhibition [3] -2% | outcome [5] | outcome [6] | outcome [7] | outcome [8]

NC1=NC2(CCCCC2)N(OCCCCCCC2CCCCC2)C(N)=N1
active: inhibition [2] 77% | growth inhibition [4] 97%
inactive: growth inhibition [1] 49% | inhibition [3] -4% | outcome [5] | outcome [6] | outcome [7] | outcome [8]

CCCCN1CC[C@@H](CCC(O)c2ccnc3ccc(OCCC(C)C)cc23)[C@@H](CC)C1 (stereo not given in full)
active: growth inhibition [1] 90% | growth inhibition [4] 94%
inactive: inhibition [2] 22% | inhibition [3] 2% | outcome [5] | outcome [6] | outcome [7] | outcome [8]

CCCCCCN1CCCN(Cc2ccc(C(=O)Nc3ccc(F)c(F)c3)cc2)CC1
inactive: growth inhibition [1] 48% | inhibition [3] -8% | outcome [5] | outcome [6] | outcome [7] | outcome [8]
active: inhibition [2] 50% | growth inhibition [4] 84%

O=c1cc(NCCCNCc2cc(Cl)cc(Cl)c2OCc2ccc(Cl)cc2)[nH]c2ccccc12
inactive: inhibition [2] 6% | inhibition [3] 3% | outcome [5] | outcome [6] | outcome [7] | outcome [8]
active: growth inhibition [1] 53% | growth inhibition [4] 98%

Nc1nc(N)c2cc(CNc3ccc(Cl)c(Cl)c3)ccc2n1
active: growth inhibition [1] 55% | inhibition [2] 62% | growth inhibition [4] 93%
inactive: inhibition [3] 5% | outcome [5] | outcome [6] | outcome [7] | outcome [8]

CS(=O)(=O)CCNCc1cccc(-c2cc3c(Nc4ccc(OCc5ccccc5)cc4)ncnc3cn2)c1
inactive: growth inhibition [1] 26% | inhibition [2] 3% | inhibition [3] 2% | outcome [5] | outcome [6] | outcome [7] | outcome [8]
active: growth inhibition [4] 101%

COc1ccc(NC(C)C(=O)Nc2ccc(Br)cc2)cc1S(=O)(=O)N1CCCCC1 (stereo not given)
inactive: inhibition [2] 2% | inhibition [3] -2% | outcome [5] | outcome [6] | outcome [7] | outcome [8]
active: growth inhibition [1] 97% | growth inhibition [4] 99%

Cc1ccc(C)c2sc(N(CCCn3ccnc3)C(=O)c3ccco3)nc12
active: growth inhibition [1] 63% | growth inhibition [4] 96%
inactive: inhibition [2] 28% | inhibition [3] 0% | outcome [5] | outcome [6] | outcome [7] | outcome [8]

CN1CCCC1CCNCc1cccc(-c2cnc(N3CCCC(C)(C)C3)nc2)c1 (stereo not given)
inactive: inhibition [3] 5% | outcome [5] | outcome [6] | outcome [7] | outcome [8]
active: growth inhibition [1] 95% | inhibition [2] 99% | growth inhibition [4] 98%

CC(=O)c1cccc(NC(=O)NC2CCN(CCCCCNC(=O)/C=C/c3ccc(Cl)c(Cl)c3)CC2)c1
active: growth inhibition [4] 94%
inactive: growth inhibition [1] 1% | inhibition [2] 7% | inhibition [3] 1% | outcome [5] | outcome [6] | outcome [7] | outcome [8]

N#Cc1ccc(CN2CCCN(Cc3cccc(NC(=O)c4ccc(Cl)c(Cl)c4)c3)CC2)cc1
active: growth inhibition [4] 95%
inactive: growth inhibition [1] 10% | inhibition [2] 19% | inhibition [3] -1% | outcome [5] | outcome [6] | outcome [7] | outcome [8]

CCCC(C(=O)OCCN(CC)CC)(c1ccc(Cl)cc1)c1ccc(Cl)cc1
inactive: inhibition [2] 7% | inhibition [3] 2% | outcome [5] | outcome [6] | outcome [7] | outcome [8]
active: growth inhibition [1] 87% | growth inhibition [4] 91%

COc1ccc([C@@]23Oc4cc(OC)cc(OC)c4[C@]2(O)C2(CC3c3ccccc3)SCCCS2)cc1 (stereo not given in full)
active: growth inhibition [1] 97% | growth inhibition [4] 96%
inactive: inhibition [2] 39% | inhibition [3] -10% | outcome [5] | outcome [6] | outcome [7] | outcome [8]

Nc1nc2c(cnn2CCCCCCCP(=O)(O)O)c(=O)[nH]1
active: growth inhibition [1] 91% | growth inhibition [4] 94%
inactive: inhibition [2] -3% | inhibition [3] 4% | outcome [5] | outcome [6] | outcome [7] | outcome [8]

O=C(Nc1ccc(N2CCCCC2)c(Cl)c1)c1ccc(Br)o1
inactive: inhibition [2] -8% | inhibition [3] -1% | outcome [5] | outcome [6] | outcome [7] | outcome [8]
active: growth inhibition [1] 94% | growth inhibition [4] 94%

CCOc1cc(C(C)C)ccc1N1CCN(CCCCNC(=O)c2ccc(NC(=O)c3ccc(Cl)cc3)cc2)CC1
inactive: inhibition [2] 28% | inhibition [3] 4% | outcome [5] | outcome [6] | outcome [7] | outcome [8]
active: growth inhibition [1] 97% | growth inhibition [4] 101%

Cc1ccc2c(-c3ccc([N+](=O)[O-])o3)cc(C)nc2c1
active: growth inhibition [4] 95%
inactive: growth inhibition [1] 47% | inhibition [2] 20% | inhibition [3] 3% | outcome [5] | outcome [6] | outcome [7] | outcome [8]
